This is a sample that favours compounds with a hit; in the whole collection about 10% have one here.
G9a block: inhibitors of human histone lysine methyltransferase G9a; Q96KQ7; G9a H3K9 monomethylation, AlphaScreen, 2 h; Potency, µM (highest dose often 102 µM), for the others: top-dose activity, negative = inhibition, usual class: inhibitors; actives 8.8% (n = 350,000); also: potency is read from the fitted curve at half-maximal effect; % is scaled to controls: 0 for no effect and ±100 for the full control effect; nearly all actives have a fitted effect of over 75% in size
Target sequence (Q96KQ7 913-1193 limits assumed): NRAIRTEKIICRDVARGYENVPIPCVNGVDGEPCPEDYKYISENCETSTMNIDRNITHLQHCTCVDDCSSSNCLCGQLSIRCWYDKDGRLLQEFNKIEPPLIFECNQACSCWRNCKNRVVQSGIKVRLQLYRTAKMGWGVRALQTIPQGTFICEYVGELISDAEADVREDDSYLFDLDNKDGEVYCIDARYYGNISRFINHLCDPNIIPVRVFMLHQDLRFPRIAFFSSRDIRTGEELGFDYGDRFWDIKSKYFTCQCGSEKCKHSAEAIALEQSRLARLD
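G9a (20 nM) preincubated 15 min RT with compounds, then 500 nM biotinylated H3K9 peptide and 20 uM SAM added; 2 h RT reaction. Monomethyl-H3K9 product detected by AlphaScreen with anti-H3K9me1 antibody, streptavidin donor and anti-rabbit IgG acceptor beads.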
JMJD2A Tudor: inhibitors of human JMJD2A Tudor domain; O75164; AlphaScreen JMJD2A-Tudor / H3K4me3 peptide binding; Potency, µM (top dose mostly 114 µM), for inactives: at the top dose activity change, negative = inhibition, actives largely listed as inhibitors; actives 4.4% (n = 390,000); also: potency is read from the fitted curve at half-maximal effect; % is scaled to controls: 0 for no effect and ±100 for the full control effect; nearly all actives have a fitted effect of over 50% in size
BAZ2B block: BAZ2B (human) inhibition | actives 4.4% (n = 360,000) | Q9UIF8 | Potency, µM (doses to about 114 µM), for inactives: at the top dose activity change, negative = inhibition, most hits filed as inhibitors | AID 504333 | AlphaScreen BAZ2B-H3K14Ac peptide displacement; also: potency is read from the fitted curve at half-maximal effect; % is scaled to controls: 0 for no effect and ±100 for the full control effect; nearly all actives have a fitted effect of over 60% in size
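Inhibition is scored as reduced AlphaScreen emission. The BAZ2B/b-H3(5-23)K14Ac complex (50 nM each) in PBS pH 7.4, 0.01% Tween-20 meets compound (up to 110 uM) for 30 min at RT before bead addition.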
CtBP-E1A inh: inhibitors of CtBP/E1A interaction; AlphaScreen GST-E1A/His-CtBP binding, 1536-well; hits give low values; activity change, % (test concentration not listed); actives 0.49% (n = 340,000); in the data active = activity change below about -65%; inconclusive = mostly about -30% to -63%; also: % is scaled to controls: 0 for no effect and ±100 for the full control effect
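AlphaScreen with 125 nM GST-E1A and 125 nM His-CtBP (5X stocks) in Tris pH 8.0, 300 mM NaCl, BSA, Tween 20, TCEP. Compounds preincubated 2 h at 37 deg C, then glutathione donor/nickel acceptor beads added for 1 h at 37 deg C in dark.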
HP1b binding inh: blocks HP1-beta chromodomain binding to methylated histone tails; Potency, µM (doses to about 114 µM), for the others: at the highest dose activity change, negative = inhibition, most hits filed as inhibitors; actives 0.56% (n = 390,000); P83916; AlphaScreen HP1-beta / biotin-H3K9me3 peptide binding; also: potency is read from the fitted curve at half-maximal effect; nearly all actives have a fitted effect of over 70% in size
Target sequence (P83916 whole entry, looked up): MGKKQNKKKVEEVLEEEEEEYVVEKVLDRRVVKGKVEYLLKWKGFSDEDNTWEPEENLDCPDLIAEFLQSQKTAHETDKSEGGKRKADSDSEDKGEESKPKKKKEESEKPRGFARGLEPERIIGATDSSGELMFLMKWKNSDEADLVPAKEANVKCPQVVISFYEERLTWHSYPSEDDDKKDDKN
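Compound inhibition of the preformed complex between 50 nM HP1-beta and 50 nM biotinylated H3K9me3 peptide was read by AlphaScreen. Buffer was PBS pH 7.4 with 0.01% Tween-20. Incubations ran 30 min at room temperature, with 10 ug/mL donor/acceptor beads.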
Six1-Eya2 blk: inhibitors of human Six1/Eya2 interaction; Q15475+O00167; activity change, % (test concentration not listed); actives 0.56% (n = 360,000); AlphaScreen GST-Six1/His-Eya2 binding, biochemical; hits give low values; AID 651725; in the data active = activity change below about -65%; inconclusive = mostly about -30% to -63%; also: % is scaled to controls: 0 for no effect and ±100 for the full control effect
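Homogeneous AlphaScreen proximity assay pairing GST-Six1 with His-tagged Eya2 (added as 5X mix: 250 nM and 500 nM) in 50 mM Tris pH 8.0, 300 mM NaCl, 1 mM TCEP. Glutathione donor and nickel acceptor beads; 1 h, 37 °C, dark.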
Active calls of the source: *; ? = inconclusive; . = no result shown; [ ] = remark or other dose. Unless noted, calls follow the shape of the dose curve; as a rule, active = well fitted inhibition curve with a large enough effect; inconclusive = small, poorly fitted or top-dose-only effect; inactive = no such curve, though single readings can be large or run the other way.

SMILES	G9a block	JMJD2A Tudor	BAZ2B block	CtBP-E1A inh	HP1b binding inh	Six1-Eya2 blk
CCN(CC)C(=O)Cn1cc(SCC(=O)Nc2cc(C)on2)c2ccccc21	-7%	89µM*	-12%	6	14%	1
CCc1ccccc1NC(=O)Cn1nc(C)n2cccc2c1=O	11%	-34%	-28%	.	11%[57 µM]	4
Cc1cc(/C=C2\C(=N)N3N=C(c4ccco4)SC3=NC2=O)c(C)n1Cc1ccccc1	28µM*	45µM*	?	-10	-23%	-17
COc1ccc(CN2CCN(S(=O)(=O)c3ccccc3)CC2)c(OC)c1OC	.	22µM*	.	-2	?	2
COc1ccc(N2C(S)=C(C#N)C(=O)NC2c2ccc(OC)c(OC)c2)cc1 (stereo not drawn)	?	-16%	-13%	0	47%	11
CC(NC(=O)C(=O)N1CCCCC1)C(c1cccs1)N1CCN(c2ccccc2)CC1 (stereo not drawn)	?	-29%	-37%	-1	23%	-1
COc1cc(OC)cc(C(=O)Nc2ccc3nc(N4CCCCC4)cc(C)c3c2)c1	-2%[59 µM]	-26%	-16%	.	6%	.
O=[N+]([O-])c1cc(S(=O)(=O)N2CCOCC2)ccc1N1CCNCC1	50µM*	-21%	-6%	3	8%	4
CCN1CCN(c2cc(C)c3cc(NC(=S)NCCCOC)ccc3n2)CC1	?	-13%	-15%	.	15%	-7
O=C(NCc1ccccc1)NS(=O)(=O)c1ccccc1Cl	-30%[2.33 µM]	-4%	-8%	3	34%	0
C#CCOCCOCCOCCNc1nc(N2CCN(C(=O)[C@H](CCCN=C(N)N)n3cc(C(N)[C@@H](C)CC)nn3)CC2)nc(N2CCN(C(=O)[C@H](CC(N)=O)n3cc([C@@H](N)C(C)C)nn3)CC2)n1 (stereo partly drawn)	.	79µM*	.	-9	16%	-6
COc1ccc(/C=c2\s/c(=C(/C#N)C(=O)NCc3ccco3)n(-c3ccccc3)c2=O)cc1	-2%[59 µM]	-2%	8%	6	18%	-4
CCCS(=O)(=O)NC(=O)C1(C)CCCN(C(=O)c2cc(-c3ccccc3)cs2)C1 (stereo not drawn)	.	.	.	-1	.	7
CC(=C/c1ccccc1)/C=N/NC(=O)c1ccc2nc[nH]c2c1	15%[59 µM]	-9%	-6%	6	20%	4
COc1ccc(NCc2ccc(OC)c(Cn3ccnc3)c2)c(OC)c1	11µM*	40µM*	50µM*	6	?	?
CCOC(=O)c1c(NC(=O)CSc2nnc(-c3ccccc3C)n2C)sc(C(C)=O)c1C	?	-31%	50µM*	-25	-17%	-12
Cc1ccc(Nc2ccc(S(=O)(=O)N3CCOCC3)cc2[N+](=O)[O-])cc1C	?	?	11µM*	2	?	?
O=C(Nc1ccc2c(c1)OCCO2)NC1(C(F)(F)F)Oc2ccccc2O1	2µM*	?	-9%	-3	-3%	6
O=C(Cn1c(=O)c2cccn2c2ccccc21)NCc1ccccc1F	?	-32%	-27%	.	33%	.
COc1ccc(C)cc1NC(=O)CSCc1cc(=O)n2c(C)csc2n1	-3%	0%	79µM*	1	45%	8
CN1CCN(c2ccc(S(=O)(=O)N3CCCCC3)cc2NC(=O)COc2ccc(F)cc2)CC1	28µM*	?	?	1	-13%	1
Brc1ccc(-c2noc(COc3ccc4c(c3)CCC4)n2)o1	22µM*	199%	56µM*	-8	-11%	34
Cc1ccccc1C(=O)Nc1sc(C)c(C)c1C(=O)c1ccccc1	10µM*	?	?	?	?	-23
Cn1c(=O)[nH]c(=O)c2c1nc(SCCO)n2Cc1ccccc1Cl	45µM*	?	-2%	-17	-10%	-7
CC(C)c1ccc(C2c3c(oc4ccc(Cl)cc4c3=O)C(=O)N2CCCN2CCOCC2)cc1 (stereo not drawn)	-41%[59 µM]	-14%	?	.	19%	.
Cc1ccc(S(=O)(=O)Cn2nnnc2CN2CCCC3(CCCCC3)C2)cc1	25µM*	3%	0%	8	54%	-2
CCOc1cc(/C=C(\C#N)C(=O)Nc2cccc(C(=O)O)c2)ccc1OCc1ccccc1Cl	50µM*	56µM*	50µM*	?	-25%	8
C[N+](C)(C)CCCCCCC(=O)/C=N/O	?	?	-39%	.	4%	24
O=C(NCCS(=O)(=O)N1CCN(Cc2ccccc2)CC1)c1ccccc1	10%	-19%	4%	0	-11%	9

High-throughput results: PubChem, National Center for Advancing Translational Sciences (NCATS)
